Test results as given in PubChem BioAssay (Tox21).
A number with no mark means an inactive call. Inconclusive results are not listed. Where a call stands in place of a potency, no number is given. Active and inactive are the calls of the source. Unless noted, calls come from the whole dose curve; as a rule, active = well fitted curve in the direction sought with a large enough effect in the repeat runs; inconclusive = weak or mixed curves; inactive = no such curve, though single readings can be large; an effect the other way counts as inactive or inconclusive.

Experiments:
[1] = target: Progesterone receptor (Homo sapiens) (UniProt P06401); experiment: qHTS assay to identify small molecule agonists of the progesterone receptor (PR) signaling pathway (AID 1346784; calls by dose curve; note: nearly all actives have a fitted effect of over 30% in size; note: potency is the fitted concentration of half-maximal effect)
Sequence of Progesterone receptor (Homo sapiens) (P06401 whole entry, looked up): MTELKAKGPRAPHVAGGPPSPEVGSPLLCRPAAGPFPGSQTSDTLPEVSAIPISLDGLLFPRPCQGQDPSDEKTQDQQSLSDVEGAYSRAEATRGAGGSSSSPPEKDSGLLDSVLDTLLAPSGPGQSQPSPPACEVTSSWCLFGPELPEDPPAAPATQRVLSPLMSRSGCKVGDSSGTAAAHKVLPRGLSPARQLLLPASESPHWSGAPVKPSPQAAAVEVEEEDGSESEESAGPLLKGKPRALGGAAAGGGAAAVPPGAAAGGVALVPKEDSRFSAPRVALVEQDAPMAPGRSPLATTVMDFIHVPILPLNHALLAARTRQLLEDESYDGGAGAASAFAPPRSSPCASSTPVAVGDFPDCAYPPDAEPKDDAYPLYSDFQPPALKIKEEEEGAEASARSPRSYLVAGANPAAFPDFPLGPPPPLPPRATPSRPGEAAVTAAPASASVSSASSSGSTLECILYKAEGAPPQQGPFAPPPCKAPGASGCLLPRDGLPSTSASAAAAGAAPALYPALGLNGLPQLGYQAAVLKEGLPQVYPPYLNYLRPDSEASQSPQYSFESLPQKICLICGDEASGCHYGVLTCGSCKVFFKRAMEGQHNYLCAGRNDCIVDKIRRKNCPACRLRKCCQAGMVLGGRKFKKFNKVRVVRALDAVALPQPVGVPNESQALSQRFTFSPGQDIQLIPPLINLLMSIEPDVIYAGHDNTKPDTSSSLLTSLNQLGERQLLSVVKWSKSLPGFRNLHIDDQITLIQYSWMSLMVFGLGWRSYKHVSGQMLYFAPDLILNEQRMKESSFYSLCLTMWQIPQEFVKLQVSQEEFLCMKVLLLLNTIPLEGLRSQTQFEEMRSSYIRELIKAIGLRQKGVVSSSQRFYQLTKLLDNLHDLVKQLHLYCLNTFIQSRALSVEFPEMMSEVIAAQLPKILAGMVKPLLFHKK
Procedure, shortened: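 HEK 293T PR-UAS-bla reporter cells, 2% charcoal-stripped FBS; 6 hr settle at 37C/5% CO2, compound (DMSO) 16 hr, LiveBLAzer B/G FRET substrate 2 hr RT, fluorescence intensity read.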

[2] = target: Progesterone receptor (Homo sapiens) (UniProt P06401); experiment: qHTS assay to identify small molecule antagonists of the progesterone receptor (PR) signaling pathway (AID 1346795; active = well fitted inhibition curve with a large enough effect in the signal ratio in the repeat runs, not every such curve was filed as active; the % refers to the signal ratio)
Procedure, shortened: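 Beta-lactamase reporter, HEK293T PR-UAS-bla line; 2% charcoal-stripped FBS; 6 hr pre-incubation, 37C/5% CO2. Compound + R5020 1 nM final, 16 hr. LiveBLAzer B/G FRET substrate, 2 hr RT; fluorescence intensity read.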

[3] = qHTS assay to identify small molecule antagonists of the progesterone receptor (PR) signaling pathway - cell viability counter screen (AID 1346798); note: series mostly up to about 92 µM; nearly all actives have a fitted effect of over 50% in size
Procedure, shortened: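 Luminescence readout (CellTiter-Glo, 30 min, RT) of viability in PR-UAS-bla HEK293T cells exposed to compound and R5020 agonist for 16 hr at 37C, 5% CO2; run in the same wells as the beta-lactamase reporter read.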

[4] = qHTS assay to identify small molecule agonists of the progesterone receptor (PR) signaling pathway - cell viability counter screen (AID 1346799; calls by dose curve; note: nearly all actives have a fitted effect of over 45% in size)
Procedure, shortened: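 HEK293T PR-UAS-bla, 3,000 cells/well, 2% charcoal-stripped FBS; 6 h settle, compound 16 h at 37C/5% CO2; LiveBLAzer 2 h RT, then CellTiter-Glo 30 min RT, luminescence read.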

[5] = qHTS assay to identify small molecule antagonists of the TGF-beta/Smad signaling pathway - cell viability counter screen (AID 1346824); note: nearly all actives have a fitted effect of over 50% in size
Procedure, shortened: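 SBE-bla HEK 293T cells were plated overnight at 37 C, then given compounds in DMSO plus TGF-beta1 (added as 0.25 ng/mL solution) for 5 hr. After the bla read, CellTiter-Glo was added to the same wells and luminescence read after 30 min at room temperature.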

[6] = qHTS assay to identify small molecule agonists of the TGF-beta/Smad signaling pathway - cell viability counter screen (AID 1346829); note: top concentration of the series differs between compounds; nearly all actives have a fitted effect of over 45% in size
Procedure, shortened: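 After overnight seating at 37 C and 5% CO2, reporter cells got compounds for 5 hr and FRET substrate for 2 hr; cell viability then came from CellTiter-Glo luminescence.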

[7] = qHTS assay to identify small molecule agonists of the TGF-beta/Smad signaling pathway (AID 1346859; active = well fitted activation curve with a large enough effect in the signal ratio in the repeat runs, not every such curve was filed as active; the % refers to the signal ratio; note: series mostly up to about 77 µM)
Procedure, shortened: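 Read-out: fluorescence at 460 and 530 nm (405 nm excitation) after a 2 hr room-temperature incubation with beta-lactamase FRET substrate. SBE-bla HEK 293T cells had been treated with test compounds for 5 hr at 37 C.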

[8] = target: Thyrotropin-releasing hormone receptor (Homo sapiens) (UniProt P34981); experiment: qHTS assay to identify small molecule antagonists of the thyrotropin-releasing hormone receptor (TRHR) signaling pathway (AID 1346877; active = well fitted inhibition curve with a large enough effect in the repeat runs, not every such curve was filed as active; note: series mostly up to about 51 µM)
Sequence of Thyrotropin-releasing hormone receptor (Homo sapiens) (P34981 whole entry, looked up): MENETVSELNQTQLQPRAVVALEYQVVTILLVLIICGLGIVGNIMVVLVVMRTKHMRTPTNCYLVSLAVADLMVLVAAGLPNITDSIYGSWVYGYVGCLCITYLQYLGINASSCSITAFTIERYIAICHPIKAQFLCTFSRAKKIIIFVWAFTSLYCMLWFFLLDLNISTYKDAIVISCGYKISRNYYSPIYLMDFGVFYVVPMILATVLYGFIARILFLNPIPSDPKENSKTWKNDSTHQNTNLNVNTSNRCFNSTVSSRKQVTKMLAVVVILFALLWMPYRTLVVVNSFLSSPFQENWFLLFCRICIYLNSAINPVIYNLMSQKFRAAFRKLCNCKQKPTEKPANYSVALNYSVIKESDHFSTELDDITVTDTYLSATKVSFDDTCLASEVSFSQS
Procedure, shortened: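 Calcium signal in dye-loaded TRHR/HEK293 cells; compounds added 5 min before TRH (1 nM final); fluorescence monitored 3 min at 1 s steps.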

[9] = Human pregnane X receptor (PXR) small molecule agonists, qHTS cell viability counter screen (AID 1346977); note: nearly all actives have a fitted effect of over 50% in size
Procedure, shortened: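 Fluorescence read-out (CellTiter-Fluor) of viability in PXR-Luc HepG2 cells, multiplexed with the luciferase agonist read. Compounds in DMSO added after 5hr plating; 24hr total exposure at 37C, 5% CO2.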

[10] = Caspase-3/7 induction in HepG2 cells by small molecules, qHTS assay (AID 1346978); note: nearly all actives have a fitted effect of over 15% in size
Procedure, shortened: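 Wild-type HepG2 cells (2,000/well) were settled 5 h at 37 C, 5% CO2, then exposed to compounds in DMSO for 17 h. Caspase-3/7 activity was read by luminescence 30 min after adding Caspase-Glo 3/7 reagent at room temperature.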

[11] = Caspase-3/7 induction in CHO-K1 cells by small molecules, qHTS cell viability counter screen (AID 1346979); note: nearly all actives have a fitted effect of over 35% in size
Procedure, shortened: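 CHO-K1 wt, 1,500 cells/well; 5hr pre-incubation 37C/5% CO2; compound pin transfer (DMSO); 16hr exposure; CellTiter-Fluor added, 1hr, fluorescence read.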

[12] = Caspase-3/7 induction in CHO-K1 cells by small molecules, qHTS assay (AID 1346980); note: nearly all actives have a fitted effect of over 15% in size
Procedure, shortened: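 Wild-type cells were seeded at 1,500 per well and settled 5 hr at 37 C, 5% CO2, then exposed to DMSO-dissolved compounds for 17 hr. Caspase-Glo 3/7 reagent was added, and luminescence was read after 30min at room temperature.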

[13] = Caspase-3/7 induction in HepG2 cells by small molecules, qHTS cell viability counter screen (AID 1346981); note: series mostly up to about 92 µM; nearly all actives have a fitted effect of over 30% in size
Procedure, shortened: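 After a 5-hr attachment period at 37 C and 5% CO2, wild-type HepG2 cells received compounds in DMSO. Sixteen hours later CellTiter-Fluor was dispensed and the fluorescent signal quantified after a further hour.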

[14] = target: Nuclear receptor subfamily 1 group I member 2 (Homo sapiens) (UniProt O75469); experiment: Human pregnane X receptor (PXR) small molecule agonists, qHTS assay (AID 1346982); note: nearly all actives have a fitted effect of over 35% in size
Sequence of Nuclear receptor subfamily 1 group I member 2 (Homo sapiens) (O75469 whole entry, looked up): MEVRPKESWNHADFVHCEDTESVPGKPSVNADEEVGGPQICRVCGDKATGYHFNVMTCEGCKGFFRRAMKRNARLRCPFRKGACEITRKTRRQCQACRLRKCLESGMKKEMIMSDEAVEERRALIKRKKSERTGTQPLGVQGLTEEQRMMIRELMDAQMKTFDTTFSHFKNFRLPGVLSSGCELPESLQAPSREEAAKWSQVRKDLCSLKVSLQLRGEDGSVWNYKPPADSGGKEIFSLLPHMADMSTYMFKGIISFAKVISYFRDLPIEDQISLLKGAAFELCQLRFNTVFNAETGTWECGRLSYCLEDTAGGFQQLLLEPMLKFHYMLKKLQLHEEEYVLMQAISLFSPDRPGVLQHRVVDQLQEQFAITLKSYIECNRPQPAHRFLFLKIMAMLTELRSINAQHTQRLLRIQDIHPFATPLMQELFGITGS
Procedure, shortened: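 Tox21 qHTS; PXR-Luc HepG2; compounds pinned from DMSO; 24 hr, 37 C; ONE-Glo luciferase detection, 30 min room temperature.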

[15] = target: Cytochrome P450 2D6 (Homo sapiens) (UniProt P10635); experiment: Cytochrome P450 Family 2 Subfamily D Member 6 (CYP2D6) small molecule antagonists: luciferase reporter qHTS assay (AID 1671196); note: series mostly up to about 120 µM; nearly all actives have a fitted effect of over 50% in size
Sequence of Cytochrome P450 2D6 (Homo sapiens) (P10635 whole entry, looked up): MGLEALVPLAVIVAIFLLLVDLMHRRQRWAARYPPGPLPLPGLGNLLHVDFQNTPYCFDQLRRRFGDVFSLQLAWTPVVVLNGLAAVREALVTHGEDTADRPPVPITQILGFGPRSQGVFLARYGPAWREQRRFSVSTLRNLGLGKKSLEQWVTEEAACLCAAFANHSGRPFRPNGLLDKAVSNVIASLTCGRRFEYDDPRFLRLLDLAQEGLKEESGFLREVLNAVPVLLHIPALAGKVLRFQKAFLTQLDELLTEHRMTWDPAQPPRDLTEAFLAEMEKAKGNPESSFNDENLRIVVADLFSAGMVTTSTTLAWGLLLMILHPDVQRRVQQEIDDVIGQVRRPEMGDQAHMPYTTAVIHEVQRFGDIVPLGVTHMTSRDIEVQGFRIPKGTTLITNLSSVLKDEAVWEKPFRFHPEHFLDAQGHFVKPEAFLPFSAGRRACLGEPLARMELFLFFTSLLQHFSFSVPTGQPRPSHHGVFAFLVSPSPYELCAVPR
Procedure, shortened: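 Room-temperature luminescent CYP2D6 activity assay: compound preincubated 10 min with enzyme–substrate mix, NADPH-initiated reaction 1 h, detection reagent 20 min before reading.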

[16] = target: Cytochrome P450 2C19 (Homo sapiens) (UniProt P33261); experiment: Cytochrome P450 Family 2 Subfamily C Member 19 (CYP2C19) small molecule antagonists: luciferase reporter qHTS assay (AID 1671197); note: nearly all actives have a fitted effect of over 65% in size; note: potency is the fitted concentration of half-maximal effect
Sequence of Cytochrome P450 2C19 (Homo sapiens) (P33261 whole entry, looked up): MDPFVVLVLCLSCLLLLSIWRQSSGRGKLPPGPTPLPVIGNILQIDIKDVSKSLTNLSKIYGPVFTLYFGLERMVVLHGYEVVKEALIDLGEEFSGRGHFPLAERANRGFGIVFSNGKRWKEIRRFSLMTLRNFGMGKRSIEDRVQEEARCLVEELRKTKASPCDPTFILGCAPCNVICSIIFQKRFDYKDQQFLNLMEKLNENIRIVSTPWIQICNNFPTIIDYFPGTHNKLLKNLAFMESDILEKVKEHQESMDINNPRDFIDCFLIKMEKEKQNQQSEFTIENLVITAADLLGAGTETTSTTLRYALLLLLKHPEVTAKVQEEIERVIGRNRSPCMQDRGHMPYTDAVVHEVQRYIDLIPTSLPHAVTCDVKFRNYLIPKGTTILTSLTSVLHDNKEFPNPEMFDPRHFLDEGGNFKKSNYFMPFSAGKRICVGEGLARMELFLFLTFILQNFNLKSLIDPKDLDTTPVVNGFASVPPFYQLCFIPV
Procedure, shortened: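 Inhibition of CYP2C19 was scored from loss of luminescence in a P450-Glo proluciferin substrate assay, NADPH-started and run 1 h at 37C, with ketoconazole as positive control.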

[17] = target: Thyrotropin-releasing hormone receptor (Homo sapiens) (UniProt P34981); experiment: qHTS assay to identify small molecule agonists of the thyrotropin-releasing hormone receptor (TRHR) signaling pathway (AID 1346891; calls by dose curve;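 note: HEK293 cells expressing TRHR with calcium dye readout; series mostly up to about 58 µM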)
Procedure, shortened: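 HEK293/TRHR cells, 1500 per well, 18 h 37 °C; Ca dye 2 h 37 °C; pin-tool compound addition (agonist mode); kinetic fluorescence 3 min, 1 s reads; 15 concentrations, triplicate.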

[18] = target: Nuclear receptor subfamily 1 group I member 2 (Rattus norvegicus) (UniProt Q9R1A7); experiment: Rat pregnane X receptor (rPXR) activation by small molecules, qHTS assay (AID 1346983); details: rPXR luciferase reporter cells, One-Glo luminescence, 24 h; hits give high values; note: nearly all actives have a fitted effect of over 20% in size
Sequence of Nuclear receptor subfamily 1 group I member 2 (Rattus norvegicus) (Q9R1A7 whole entry, looked up): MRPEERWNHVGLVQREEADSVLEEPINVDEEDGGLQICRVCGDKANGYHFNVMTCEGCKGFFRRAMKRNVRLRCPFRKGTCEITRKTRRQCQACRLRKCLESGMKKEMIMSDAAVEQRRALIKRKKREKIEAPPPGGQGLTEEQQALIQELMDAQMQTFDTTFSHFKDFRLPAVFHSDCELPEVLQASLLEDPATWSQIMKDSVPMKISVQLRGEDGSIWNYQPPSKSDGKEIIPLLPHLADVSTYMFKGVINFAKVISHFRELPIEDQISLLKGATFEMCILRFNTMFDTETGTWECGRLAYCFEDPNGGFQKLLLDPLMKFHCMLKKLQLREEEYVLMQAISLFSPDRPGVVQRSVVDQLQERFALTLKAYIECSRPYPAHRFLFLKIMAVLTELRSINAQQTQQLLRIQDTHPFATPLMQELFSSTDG
Procedure, shortened: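 Cell-based rPXR luciferase reporter assay, 2,000 cells per well, rested 5hr at 37 C before compound addition in DMSO, then 24 hr at 37 C. One-Glo reagent was added and luminescence read after 30 min at room temperature.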

[19] = target: Nuclear receptor subfamily 1 group I member 2 (Homo sapiens) (UniProt O75469); experiment: CYP3A4 induction through human pregnane X receptor (PXR) by small molecules, qHTS assay (AID 1346984); note: nearly all actives have a fitted effect of over 40% in size
Procedure, shortened: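 Cells (DPX-2; HepG2 with PXR element plus CYP3A4-promoter luciferase) settled 5hr, then were treated 24hr at 37C. A 3hr, 3uM-final Luciferin-IPA step preceded luminescence measurement with One-Glo.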

[20] = target: Nuclear receptor subfamily 1 group I member 2 (Homo sapiens) (UniProt O75469); experiment: Human pregnane X receptor (PXR) activation by small molecules, qHTS assay (AID 1346985); note: nearly all actives have a fitted effect of over 40% in size
Procedure, shortened: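 DPX-2 cells (HepG2 co-transfected with a PXR response element and a CYP3A4-promoter luciferase construct) were seeded at 2,000 per well, rested 5 hr at 37C, then exposed to DMSO-dissolved compounds for 24 hr. Activation was read as luciferase luminescence.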

SMILES | Potency [1] | Potency [2] | Potency [3] | Potency [4] | Potency [5] | Potency [6] | Potency [7] | Potency [8] | Potency [9] | Potency [10] | Potency [11] | Potency [12] | Potency [13] | Potency [14] | Potency [15] | Potency [16] | outcome [17] | max activation [18] [%] | Potency [19] | Potency [20]
Clc1sc(Cl)c(Cl)c1Cl | inactive | inactive | inactive | inactive | inactive | inactive | inactive | inactive | inactive | inactive | inactive | inactive | inactive | inactive | inactive | inactive | – | – | – | –
CCCCCC/C=C\CCCCCCCC(=O)O | inactive | inactive | inactive | inactive | inactive | inactive | inactive | inactive | inactive | inactive | – | inactive | inactive | inactive | inactive | 50.2 µM (active) | inactive | – | – | –
Cc1c(C)c2c(c(C)c1OC(=O)c1cccnc1)CC[C@@](C)(CCC[C@H](C)CCC[C@H](C)CCCC(C)C)O2 | inactive | inactive | inactive | inactive | inactive | inactive | inactive | – | inactive | inactive | inactive | inactive | inactive | inactive | inactive | inactive | – | 0.296 | inactive | inactive
O=C1OC2(c3ccc(O)cc3Oc3cc(O)ccc32)c2ccc(N=C=S)cc21 | 0.879 µM (active) | inactive | inactive | inactive | inactive | inactive | inactive | – | inactive | inactive | inactive | inactive | inactive | inactive | inactive | 72.3 µM (active) | – | – | – | –
CC(C)CCOC(=O)/C=C/c1ccccc1 | inactive | inactive | inactive | inactive | inactive | inactive | – | inactive | inactive | inactive | inactive | inactive | inactive | inactive | inactive | 63.5 µM (active) | inactive | – | – | –
O=C(O)c1ccc2cc(C(=O)O)ccc2c1 | inactive | inactive | inactive | inactive | inactive | inactive | – | inactive | inactive | inactive | inactive | inactive | inactive | inactive | inactive | 32 µM (active) | inactive | – | – | –
Cc1cccc(C)c1NC(=O)c1ccc(N)cc1 | inactive | inactive | inactive | inactive | inactive | inactive | – | – | inactive | inactive | inactive | inactive | inactive | inactive | inactive | inactive | – | – | – | –
